Our source for the Potency, max activation and outcome values is PubChem BioAssay (Tox21).

SMILES strings stand for the structures. Where “and” joins values, the source holds several entries; their conditions need not be identical. Equal entries are not always repeated. Inconclusive results are not listed. A structure can be active in one record and inactive in another. Calls of active or inactive are those of the source. Unless noted, calls follow the shape of the dose curve; as a rule, active = well fitted curve in the direction sought with a large enough effect in the repeat runs; inconclusive = weak or mixed curves; inactive = no such curve, though single readings can be large; an effect the other way counts as inactive or inconclusive.

Test [1] addresses Thyrotropin-releasing hormone receptor (Homo sapiens) (UniProt P34981). In words: qHTS assay to identify small molecule agonists of the thyrotropin-releasing hormone receptor (TRHR) signaling pathway (AID 1346891; calls by dose curve;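 also: HEK293 cells expressing TRHR with calcium dye readout; series mostly up to about 58 µM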). In short, it runs like this:
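Kinetic fluorescence (3 min, 1 s intervals) reported intracellular calcium after compound transfer onto TRHR-Hek293 cells pre-loaded with dye for 2 h at 37 °C.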

Test [2] is described as follows: Human pregnane X receptor (PXR) small molecule agonists, qHTS cell viability counter screen (AID 1346977). Also: nearly all actives have a fitted effect of over 50% in size. Also: potency is read from the fitted curve at half-maximal effect. In short, it runs like this: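 HepG2 cells stably carrying the PXR-Luc reporter are cultured with 5% charcoal-stripped FBS and treated with compounds for 24hr. CellTiter-Fluor is added at 23hr and fluorescence is read after 1hr.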
Test [3] in a line: Caspase-3/7 induction in HepG2 cells by small molecules, qHTS assay (AID 1346978). Also: nearly all actives have a fitted effect of over 15% in size. In short, it runs like this:
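Caspase-3/7 induction was measured by Caspase-Glo 3/7 luminescence (30 min, room temperature) after a 17 hr compound exposure of wild-type HepG2 cells seeded at 2,000 per well and pre-incubated 5 hr.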
(qHTS replaces the single test concentration by a dilution series.)

The nature of test [4]: Caspase-3/7 induction in CHO-K1 cells by small molecules, qHTS cell viability counter screen (AID 1346979). Also: nearly all actives have a fitted effect of over 35% in size. Also: potency is read from the fitted curve at half-maximal effect. The procedure, abridged:
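Seeding: 1,500 CHO-K1 cells/well. Rest: 5hr, 37C. Treatment: compounds in DMSO, 16hr. Read: CellTiter-Fluor, 1hr, fluorescence.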

The nature of test [5]: Caspase-3/7 induction in CHO-K1 cells by small molecules, qHTS assay (AID 1346980). Also: nearly all actives have a fitted effect of over 15% in size. The procedure, abridged: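 Luminescent Caspase-Glo 3/7 read (30min, room temperature) quantified apoptosis induction. Cells were wild-type CHO-K1, treated with compound for 17hr at 37 C and 5% CO2.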
A short description of test [6]: Caspase-3/7 induction in HepG2 cells by small molecules, qHTS cell viability counter screen (AID 1346981). Also: nearly all actives have a fitted effect of over 30% in size. Also: potency is read from the fitted curve at half-maximal effect. The procedure, abridged:
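After a 5-hr attachment period at 37 C and 5% CO2, wild-type HepG2 cells received compounds in DMSO. Sixteen hours later CellTiter-Fluor was dispensed and the fluorescent signal quantified after a further hour.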

Test [7] concerns the target Nuclear receptor subfamily 1 group I member 2 (Homo sapiens) (UniProt O75469). Kind of test: Human pregnane X receptor (PXR) small molecule agonists, qHTS assay (AID 1346982). Also: nearly all actives have a fitted effect of over 35% in size. Also: potency is read from the fitted curve at half-maximal effect. The procedure, abridged: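 Tox21 qHTS; PXR-Luc HepG2; compounds pinned from DMSO; 24 hr, 37 C; ONE-Glo luciferase detection, 30 min room temperature.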
Test [8] concerns the target Nuclear receptor subfamily 1 group I member 2 (Rattus norvegicus) (UniProt Q9R1A7). Kind of test: Rat pregnane X receptor (rPXR) activation by small molecules, qHTS assay (AID 1346983). Also: nearly all actives have a fitted effect of over 20% in size. As to conditions: rPXR luciferase reporter cells, One-Glo luminescence, 24 h; stronger effect = higher value. The procedure, abridged: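 Luminescent readout (One-Glo luciferase, 30 min room temperature) followed 24 hr compound treatment at 37 C of rPXR cells plated 2,000 per well and preincubated 5hr; qHTS format with compounds delivered in DMSO.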

Test [9] deals with Nuclear receptor subfamily 1 group I member 2 (Homo sapiens) (UniProt O75469). In words: CYP3A4 induction through human pregnane X receptor (PXR) by small molecules, qHTS assay (AID 1346984). Also: nearly all actives have a fitted effect of over 40% in size. In short, it runs like this: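 Cells (DPX-2; HepG2 with PXR element plus CYP3A4-promoter luciferase) settled 5hr, then were treated 24hr at 37C. A 3hr, 3uM-final Luciferin-IPA step preceded luminescence measurement with One-Glo.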
Sequence of Nuclear receptor subfamily 1 group I member 2 (Homo sapiens) (O75469 whole entry, looked up): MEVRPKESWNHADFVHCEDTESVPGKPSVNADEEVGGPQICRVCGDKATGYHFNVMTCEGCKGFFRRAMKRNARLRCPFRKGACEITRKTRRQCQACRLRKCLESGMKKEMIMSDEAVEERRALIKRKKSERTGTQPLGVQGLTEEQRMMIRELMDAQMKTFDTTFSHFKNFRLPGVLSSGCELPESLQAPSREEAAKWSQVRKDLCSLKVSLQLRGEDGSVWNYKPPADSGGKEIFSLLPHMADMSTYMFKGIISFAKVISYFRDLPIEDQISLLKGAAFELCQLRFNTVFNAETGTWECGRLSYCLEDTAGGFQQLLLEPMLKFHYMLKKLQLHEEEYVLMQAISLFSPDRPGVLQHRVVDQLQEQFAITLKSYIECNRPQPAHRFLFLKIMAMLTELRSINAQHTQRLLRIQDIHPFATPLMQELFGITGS

Test [10] shares this target. Kind of test: Human pregnane X receptor (PXR) activation by small molecules, qHTS assay (AID 1346985). Also: nearly all actives have a fitted effect of over 40% in size. In short, it runs like this:
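DPX-2 cells (HepG2 co-transfected with a PXR response element and a CYP3A4-promoter luciferase construct) were seeded at 2,000 per well, rested 5 hr at 37C, then exposed to DMSO-dissolved compounds for 24 hr. Activation was read as luciferase luminescence.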
% is scaled to controls: 0 for no effect and ±100 for the full control effect.

Sequence of Thyrotropin-releasing hormone receptor (Homo sapiens) (P34981 whole entry, looked up): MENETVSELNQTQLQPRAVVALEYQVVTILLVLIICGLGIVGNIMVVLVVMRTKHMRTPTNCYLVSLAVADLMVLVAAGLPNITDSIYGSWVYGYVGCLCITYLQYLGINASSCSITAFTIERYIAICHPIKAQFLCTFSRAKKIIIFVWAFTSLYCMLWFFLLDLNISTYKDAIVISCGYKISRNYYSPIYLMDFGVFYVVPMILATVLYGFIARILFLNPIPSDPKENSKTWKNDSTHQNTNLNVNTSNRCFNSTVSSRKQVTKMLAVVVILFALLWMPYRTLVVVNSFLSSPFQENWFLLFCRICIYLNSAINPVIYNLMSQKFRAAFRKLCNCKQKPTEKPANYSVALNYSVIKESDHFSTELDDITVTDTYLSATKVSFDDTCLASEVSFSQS
Sequence of Nuclear receptor subfamily 1 group I member 2 (Rattus norvegicus) (Q9R1A7 whole entry, looked up): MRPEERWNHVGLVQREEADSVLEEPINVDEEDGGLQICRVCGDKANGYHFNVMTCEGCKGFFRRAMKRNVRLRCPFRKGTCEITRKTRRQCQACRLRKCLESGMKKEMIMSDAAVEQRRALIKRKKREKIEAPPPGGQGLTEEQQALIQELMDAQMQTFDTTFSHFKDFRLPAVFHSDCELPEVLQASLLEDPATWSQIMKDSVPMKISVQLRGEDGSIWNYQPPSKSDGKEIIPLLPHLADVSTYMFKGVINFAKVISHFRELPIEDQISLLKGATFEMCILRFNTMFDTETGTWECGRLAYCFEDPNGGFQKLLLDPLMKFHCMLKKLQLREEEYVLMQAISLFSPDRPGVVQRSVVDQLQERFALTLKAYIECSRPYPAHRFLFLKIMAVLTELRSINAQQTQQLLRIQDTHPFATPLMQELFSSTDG

As to `O=C1C=CC(=O)C=C1`, the Potency entry in test [1], in test [2], in [3], in test [4], in test [5] and in [6] was “inactive” throughout. In addition, the Potency result in test [7] is “inactive”.

Take `Nc1ccc(Cl)c(Cl)c1`: the Potency entry in [1], in [2], in test [3], in test [4], in test [5] and in test [6] was “inactive” in each case. The Potency entry in test [7] was “inactive”.

As to `CCC(C)c1ccc(O)cc1` (centres undefined), the Potency entry in test [1], in test [2], in test [3], in test [4], in [5] and in [6] was “inactive” throughout. The Potency entry in [7] is “inactive”.

In the case of `c1ccc(P(c2ccccc2)c2ccccc2)cc1`, the Potency entry in test [1], in test [2], in test [3], in [4], in test [5] and in [6] was “inactive” in each case. In test [7], the Potency is 55.5 µM (active) and 30.6 µM (active).

Take `CC(C)(OOC(C)(C)c1ccccc1)c1ccccc1`: the Potency entry in [1], in test [2], in [3], in test [4], in test [5] and in test [6] was “inactive” throughout. Also, the Potency result in test [7] is “inactive”.

Turning to `NC(=S)Nc1ccccc1`, the Potency result in test [1], in test [2], in test [3], in test [4], in test [5] and in [6] was “inactive” each time. For the same compound, the Potency entry in test [7] was “inactive”.

Regarding `C1=Cc2cccc3cccc1c23`, the Potency entry in test [1], in test [2], in test [3], in [4], in test [5] and in test [6] was “inactive” in each case. The Potency result in [7] was “inactive”.

Take `c1ccc(NNc2ccccc2)cc1`: the Potency entry in [1], in test [2], in [3], in [4], in test [5] and in test [6] was “inactive” each time. Also, in test [7], the Potency entry was “inactive and 48.6 µM (active)”.

Consider `O=S(=O)(Oc1ccc(Cl)cc1)c1ccc(Cl)cc1`, for which the Potency entry in test [1], in [2], in test [3], in test [4], in test [5] and in [6] was “inactive” in each case. The Potency in [7] is 55.2 µM (active) and 30.6 µM (active).

With `CCN(CC)N=O`, the Potency entry in [1], in test [2], in [3], in test [4], in test [5] and in test [6] was “inactive” throughout. For the same compound, the Potency result in test [7] is “inactive”.

As for `c1ccc(-c2cccc(-c3ccccc3)c2)cc1`, the Potency entry in test [1], in test [2], in test [3], in [4], in [5] and in test [6] was “inactive” throughout. For the same compound, the Potency in test [7] is 61.8 µM (active) and 27.3 µM (active).

Take `Nc1cccnc1`: the Potency entry in test [1], in test [2], in [3], in test [4], in test [5] and in test [6] was “inactive” each time. For the same compound, the Potency result in [7] is “inactive”.

In the case of `COC(=O)c1sccc1S(=O)(=O)NC(=O)Nc1nc(C)nc(OC)n1`, the Potency entry in [1], in [2], in test [3], in test [4], in [5] and in test [6] was “inactive” throughout. The Potency entry in test [7] was “inactive”.

Turning to `CC(C)C(=O)OCC(C)(C)C(OC(=O)C(C)C)C(C)C` (centres undefined), the Potency entry in test [1], in test [2], in test [3], in test [4], in test [6] and in [7] was “inactive” throughout.

As to `Cc1ccc2c(c1N)C(=O)c1ccccc1C2=O`, the Potency result in test [1] and in test [3] was “inactive” each time. Besides, the Potency was 19.1 µM (active) and 27.3 µM (active) in test [2]; 48 µM (active) and 54.5 µM (active) in [4]; 30.3 µM (active) and 48.6 µM (active) in test [6]; 4.28 µM (active) and 1.93 µM (active) in test [7].

For the compound `Oc1cc(Cl)ccc1Cl`, the Potency result in test [1], in test [2], in [3], in test [4], in test [6] and in test [7] was “inactive” in each case.

For `CCCCCCCCCCCOC(=O)c1ccccc1C(=O)OCCCCCCCCCCC`, the Potency entry in [1], in [2], in test [3], in [4], in test [6] and in test [7] was “inactive” throughout.

In the case of `Clc1nc(Cl)nc(Cl)n1`, the Potency entry in [1], in test [2], in test [3], in test [4], in test [6] and in test [7] was “inactive” throughout.

As to `NCc1cccnc1`, the Potency entry in [1], in [2], in test [3], in test [4], in test [5] and in [6] was “inactive” in each case. In addition, the Potency entry in test [7] is “inactive”. Also, in [8], the max activation was -2.22% (inactive). The compound was classed as inactive in test [9] and in [10].

As for `Nc1c(Cl)cc([N+](=O)[O-])cc1Cl`, the Potency result in [1], in test [2], in test [3], in test [4] and in test [6] was “inactive” throughout. For the same compound, the Potency in [7] is 27.5 µM (active).

Take `CCN(CC)C(=O)/C(Cl)=C(\C)OP(=O)(OC)OC`: the Potency entry in test [1], in test [2], in test [3], in test [4], in test [5] and in [6] was “inactive” in each case. Further, in test [7], the Potency entry is “inactive and 54.5 µM (active)”. Besides, the max activation in test [8] is 5.74% (inactive). In addition, the compound was classed as inactive in [9].

In the case of `C=CCc1ccc(OC)cc1`, the Potency entry in test [1], in [2], in test [3], in test [4], in test [6] and in test [7] was “inactive” in each case.

In the case of `O=P(Oc1ccccc1)(Oc1ccccc1)Oc1ccccc1`, the Potency entry in test [1], in test [2], in test [3] and in test [6] was “inactive” each time. Moreover, the Potency in [4] is 68.2 µM (active); in test [7], 30.5 µM (active) and 27.3 µM (active).

Regarding `O=Cc1ccco1`, the Potency entry in test [1], in test [2], in test [3], in [4], in test [6] and in [7] was “inactive” throughout. The max activation in test [8] was -0.979% (inactive). The outcome in test [9] and in test [10] was inactive.

For `C#C[C@]1(O)CC[C@H]2[C@@H]3CCC4=CC(=O)CC[C@]4(C)[C@H]3CC[C@@]21C`, the Potency result in test [1], in [2], in test [3], in test [4], in [5] and in test [6] was “inactive” each time. In addition, the max activation in test [8] was 11.6% (inactive).
